Reference: PubChem BioAssay AID1159580 (chemical genetic matrix, 2015)
Several values for one entry are separate records, joined by “and”; a condition that tells them apart may be missing. Equal entries are not always repeated. About 2,000 (36%) of roughly 5,500 compounds were called active. Inconclusive results (about 18%) are left out. No stated cut-off is given here; in the data, active means normalized growth mostly below about 0.91 (no sharp cut-off); inconclusive means no clear call, values can overlap the other calls; inactive means mostly above about 0.92. Some of the results follow.

Assay: chemical genetic growth profiling, strain panel (AID 1159580);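 further: tested at 20 µM; growth read once vehicle control cultures reached saturation at 30 °C; 1 = growth at the plate median or of vehicle wells; lower values mean less growth of the strain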
Settings: growth OD

Measured: normalized growth

CC(C)(C)NCC(O)c1cc(O)cc(O)c1 (stereo not drawn)
inactive: S. cerevisiae deletion strains, locus YKL009W, strain mrt4, active compounds read low 0.961 | S. cerevisiae deletion strains, locus YKL068W, active compounds read low 0.975 | S. cerevisiae deletion strains, locus YKL085W, strain MDH1 (second series), active compounds read low 0.967 | S. cerevisiae deletion strains, locus YKL085W, strain MDH1, active compounds read low 0.967 | S. cerevisiae deletion strains, locus YKL160W, strain elf1, active compounds read low 0.934 | S. cerevisiae deletion strains, locus YKL190W, strain CNB1, active compounds read low 0.994 | S. cerevisiae deletion strains, locus YKR001C, strain vps1, active compounds read low 0.994 | S. cerevisiae deletion strains, locus YKR026C, strain gcn3, active compounds read low 0.983 | S. cerevisiae deletion strains, locus YKR091W, strain srl3, active compounds read low 0.978 | S. cerevisiae deletion strains, locus YLL001W, strain dnm1, active compounds read low 1 | S. cerevisiae deletion strains, locus YLL026W, active compounds read low 0.984 | S. cerevisiae deletion strains, locus YLL041C, strain sdh2, active compounds read low 0.993 | S. cerevisiae deletion strains, locus YLR027C, strain aat2, active compounds read low 0.987 | S. cerevisiae deletion strains, locus YLR039C, strain RIC1, active compounds read low 0.978 | S. cerevisiae deletion strains, locus YLR058C, strain SHM2, active compounds read low 0.987 | S. cerevisiae deletion strains, locus YLR102C, strain apc9, active compounds read low 0.982 | S. cerevisiae deletion strains, locus YLR113W, strain HOG1, active compounds read low 0.981 | S. cerevisiae deletion strains, locus YLR221C, strain rsa3, active compounds read low 1.01 | S. cerevisiae deletion strains, locus YLR258W, strain gsy2, active compounds read low 0.993 | S. cerevisiae deletion strains, locus YLR262C, strain YPT6 (second series), active compounds read low 1 | S. cerevisiae deletion strains, locus YLR262C, strain YPT6, active compounds read low 0.979 | S. cerevisiae deletion strains, locus YLR268W, strain sec22, active compounds read low 0.951 | S. cerevisiae deletion strains, locus YLR320W, strain mms22, active compounds read low 0.981 | S. cerevisiae deletion strains, locus YLR330W, strain CHS5, active compounds read low 0.976 | S. cerevisiae deletion strains, locus YLR342W, strain FKS1 (second series), active compounds read low 0.99 | S. cerevisiae deletion strains, locus YLR342W, strain FKS1, active compounds read low 0.991 | S. cerevisiae deletion strains, locus YLR357W, strain rsc2, active compounds read low 0.967 | S. cerevisiae deletion strains, locus YLR370C, strain arc18, active compounds read low 0.975 | S. cerevisiae deletion strains, locus YLR371W, strain rom2, active compounds read low 0.964 | S. cerevisiae deletion strains, locus YLR384C, strain iki3, active compounds read low 0.988 | S. cerevisiae deletion strains, locus YLR418C, strain cdc73, active compounds read low 0.996 | S. cerevisiae deletion strains, locus YML016C, strain PPZ1, active compounds read low 0.992 | S. cerevisiae deletion strains, locus YML032C, strain rad52, active compounds read low 0.99 | S. cerevisiae deletion strains, locus YML120C, strain ndi1, active compounds read low 0.967 | S. cerevisiae deletion strains, locus YML124C, strain tub3, active compounds read low 0.983 | S. cerevisiae deletion strains, locus YMR058W, strain fet3, active compounds read low 1 | S. cerevisiae deletion strains, locus YMR078C, strain ctf18, active compounds read low 0.976 | S. cerevisiae deletion strains, locus YMR125W, strain sto1, active compounds read low 0.959 | S. cerevisiae deletion strains, locus YMR129W, active compounds read low 0.969 | S. cerevisiae deletion strains, locus YMR205C, strain PFK2, active compounds read low 0.984 | S. cerevisiae deletion strains, locus YMR223W, strain ubp8, active compounds read low 1.02 | S. cerevisiae deletion strains, locus YMR231W, strain pep5, active compounds read low 0.98 | S. cerevisiae deletion strains, locus YMR263W, strain SAP30, active compounds read low 0.984 | S. cerevisiae deletion strains, locus YMR307W, strain GAS1, active compounds read low 1.04 and 0.986 | S. cerevisiae deletion strains, locus YNL067W, strain RPL9B, active compounds read low 0.985 | S. cerevisiae deletion strains, locus YNL071W, strain lat1, active compounds read low 0.995 | S. cerevisiae deletion strains, locus YNL128W, strain TEP1, active compounds read low 1.01 | S. cerevisiae deletion strains, locus YNL175C, strain NOP13, active compounds read low 0.995 | S. cerevisiae deletion strains, locus YNL183C, strain NPR1, active compounds read low 0.943 | S. cerevisiae deletion strains, locus YNL197C, strain WHI3, active compounds read low 1 | S. cerevisiae deletion strains, locus YNL209W, strain ssb2, active compounds read low 0.989 | S. cerevisiae deletion strains, locus YNL224C, strain SQS1, active compounds read low 1.01 | S. cerevisiae deletion strains, locus YNL233W, strain BNI4, active compounds read low 0.993 | S. cerevisiae deletion strains, locus YNL248C, strain rpa49, active compounds read low 0.923 | S. cerevisiae deletion strains, locus YNL271C, strain bni1, active compounds read low 0.985 | S. cerevisiae deletion strains, locus YNL298W, strain CLA4, active compounds read low 0.979 | S. cerevisiae deletion strains, locus YNL307C, strain MCK1, active compounds read low 0.975 | S. cerevisiae deletion strains, locus YNL322C, strain KRE1 (second series), active compounds read low 0.953 | S. cerevisiae deletion strains, locus YNL322C, strain KRE1, active compounds read low 0.979 | S. cerevisiae deletion strains, locus YNR049C, strain mso1, active compounds read low 0.983 | S. cerevisiae deletion strains, locus YNR052C, strain pop2, active compounds read low 0.983 | S. cerevisiae deletion strains, locus YOL006C, strain TOP1, active compounds read low 1.06 | S. cerevisiae deletion strains, locus YOL012C, strain htz1 0.966 | S. cerevisiae deletion strains, locus YOL147C, strain pex11, active compounds read low 0.969 | S. cerevisiae deletion strains, locus YOR001W, strain rrp6, active compounds read low 1.01 | S. cerevisiae deletion strains, locus YOR061W, strain CKA2, active compounds read low 1 | S. cerevisiae deletion strains, locus YOR069W, strain VPS5, active compounds read low 0.986 | S. cerevisiae deletion strains, locus YOR070C, strain gyp1, active compounds read low 0.986 | S. cerevisiae deletion strains, locus YOR080W, strain dia2, active compounds read low 0.996 | S. cerevisiae deletion strains, locus YOR083W, strain WHI5 (second series), active compounds read low 0.987 | S. cerevisiae deletion strains, locus YOR083W, strain WHI5, active compounds read low 0.908 | S. cerevisiae deletion strains, locus YOR106W, strain vam3, active compounds read low 0.933 | S. cerevisiae deletion strains, locus YOR136W, strain idh2, active compounds read low 0.992 | S. cerevisiae deletion strains, locus YOR144C, strain elg1, active compounds read low 0.989 | S. cerevisiae deletion strains, locus YOR184W, strain ser1, active compounds read low 0.991 | S. cerevisiae deletion strains, locus YOR231W, strain MKK1, active compounds read low 1.01 | S. cerevisiae deletion strains, locus YOR265W, strain rbl2, active compounds read low 0.992 | S. cerevisiae deletion strains, locus YOR270C, strain vph1, active compounds read low 0.932 | S. cerevisiae deletion strains, locus YOR290C, strain snf2, active compounds read low 0.967 | S. cerevisiae deletion strains, locus YOR316C, strain cot1, active compounds read low 0.982 | S. cerevisiae deletion strains, locus YPL051W, strain arl3, active compounds read low 0.968 | S. cerevisiae deletion strains, locus YPL055C, strain LGE1, active compounds read low 1.01 and 0.983 | S. cerevisiae deletion strains, locus YPL078C, strain atp4, active compounds read low 0.944 | S. cerevisiae deletion strains, locus YPL106C, strain sse1, active compounds read low 0.97 | S. cerevisiae deletion strains, locus YPL240C, strain hsp82, active compounds read low 1.01 | S. cerevisiae deletion strains, locus YPL241C, strain CIN2, active compounds read low 0.987 | S. cerevisiae deletion strains, locus YPL256C, strain CLN2, active compounds read low 0.959 | S. cerevisiae deletion strains, locus YPR119W, strain clb2, active compounds read low 0.975 | S. cerevisiae deletion strains, locus YPR141C, strain kar3, active compounds read low 0.976 | S. cerevisiae deletion strains, locus YPR163C, strain tif3, active compounds read low 0.978 | S. cerevisiae deletion strains, locus YPR167C, strain met16, active compounds read low 0.974 | S. cerevisiae deletion strains, strain wtn01, active compounds read low 0.99 | S. cerevisiae strains, strain wild type, active compounds read low 0.993
